# Experimental data as given in PubChem BioAssay.
# Where “and” joins values, the source holds several entries; their conditions need not be identical. Identical values can stand only once. Values without a mark were called inactive. How the calls were made is not given here.
# Molecular target: Lethal factor (Bacillus anthracis) (UniProt P15917)
# Experiment: Bacillus anthracis lethal factor inhibition, microsphere flow cytometry protease assay, validation at 10 µM (AID 588461)
# Details: multiplex microsphere protease cleavage assay, hits give high values
row,Compound,inhibition
1,O=C(c1ccccc1)N1CCN(C(=O)c2ccccc2)CC1,-0.8%
2,O=C(O)CCCc1ccccc1,-6.6%
3,CC(NC(=O)c1cccnc1)C(=O)O (stereo not given),-4.7%
4,O=C(Nc1cccc(Oc2c(F)c(F)c(F)c(F)c2F)c1)N1C[C@@H]2C[C@@H](C1)c1cccc(=O)n1C2,7.2%
5,O=C1CCc2cc(OCCCCc3nnnn3C3CCCCC3)ccc2N1,-5.5%
6,CC(=O)N1CC2(C)CN(C(C)=O)CC(C)(C1)C2,7.3%
7,COc1cc(Cc2cnc(N)nc2N)cc(OC)c1OC,-0.1% and 0.6%
8,COc1ccc(O)c(C(=O)/C=C/c2cc3ccccc3o2)c1,-3.5%
9,Cc1ccccc1C(=O)NCC(=O)O,2.8%
10,c1ccc(SSc2ccccc2)cc1,-8.9%
11,O=C(CCN1CCC(c2ccccc2)C1)c1ccc2c(c1)OCCO2 (stereo not given),-1.8%
12,CCc1ccc(CN(C)Cc2nc(Cc3ccccc3)no2)nc1,1.2%
13,CCCCCCCCCC(=O)OCC(O)CO (stereo not given),-4.5%
14,CC(=O)N1CCN(c2ccc(OC[C@H]3CO[C@](Cn4ccnc4)(c4ccc(Cl)cc4Cl)O3)cc2)CC1,-3.1%
15,C[C@H]1O[C@@H](O[C@H]2[C@@H](O)C[C@H](O[C@H]3[C@@H](O)C[C@H](O[C@H]4CC[C@@]5(C)[C@H](CC[C@@H]6[C@@H]5C[C@@H](O)[C@]5(C)[C@@H](C7=CC(=O)OC7)CC[C@]65O)C4)O[C@@H]3C)O[C@@H]2C)C[C@H](O)[C@@H]1O,-2.8%
16,COc1c(C)cc(C(=O)C2CCCN(Cc3ccc(Oc4ncccn4)cc3)C2)cc1C (stereo not given),-4.4%
17,C[N+]12CCCCC1C(COC(=O)c1ccc3c(c1)OCO3)CCC2 (stereo not given),-0.7%
18,CCOC(=O)c1ccc(NC(=S)NCCc2ccccc2F)cc1,-2.3%
19,CN(C)CCC(c1ccccc1)c1ccccn1 (stereo not given),2.6%
20,CC(=O)OCC(=O)[C@@]12OC3(CCCC3)O[C@@H]1C[C@H]1[C@@H]3CCC4=CC(=O)C=C[C@]4(C)[C@@]3(F)[C@@H](O)C[C@@]12C,-0.7%

row,Compound,inhibition
1,COc1ccc(CNCCC2(C(C)C)CCOC(C)(C)C2)cc1 (stereo not given),-4%
2,COc1ccc(OC)c(-c2oc3ccccc3c(=O)c2O)c1,2.9%
3,O=C(COc1ccccc1)N1CCN(c2ccccc2)CC1,-0.7%
4,Cc1nc(C2CC(=O)OC23CCCCC3)cs1 (stereo not given),-10.4%
5,COc1ccc(NC(=S)NCCc2c[nH]c3ccccc23)cc1,0.4%
6,NC[C@H]1O[C@H](O[C@H]2[C@H](O)[C@@H](O[C@H]3O[C@H](CO)[C@@H](O)[C@H](N)[C@H]3O)[C@H](N)C[C@@H]2N)[C@H](N)C[C@@H]1O,-1.8%
7,CSCCC(NC(=O)OC(C)(C)C)C(=O)Oc1ccc2c(=O)c(-c3ccc4c(c3)OCCO4)coc2c1 (stereo not given),-1.7%
8,COc1ccc(-c2cc(=Nc3ccc(C)cc3)c3ccccc3o2)cc1,2.9%
9,CC(=O)O[C@]1(C(C)=O)CC[C@H]2[C@@H]3C=C(Cl)C4=CC(=O)CC[C@]4(C)[C@H]3CC[C@@]21C,-4.2%
10,CC(C)OC(=O)CC1C(=O)NCCN1C(=S)NC(=O)c1cccs1 (stereo not given),-5.8%
11,CC(C)Oc1ccc(C(CC(=O)O)c2ccc(F)cc2)cc1 (stereo not given),0.9%
12,COc1ccc(NC(=O)Nc2ccc(C(C)C)cc2)cc1,5.7%
13,CC(=O)C1=C(O)C(=O)N(CC(=O)O)C1c1ccccc1Cl (stereo not given),-3%
14,CC12CN3CC(C)(CN(C1)C3c1ccc([N+](=O)[O-])o1)C2 (stereo not given),-5.6%
15,CC1(c2ccccc2)CC(C)(C)N2C(=O)C(=O)c3cccc1c32 (stereo not given),-0.4%
16,CN(C)CCOCCOc1ccc(Cl)cc1Br,-5.5%
17,COc1ccc(CCNC(=S)NC(=O)/C=C/c2ccc(C)cc2)cc1OC,-7.3%
18,COc1ccc(CN2CCCC(C(=O)c3ccc(Cl)cc3)C2)cc1Cn1cccn1 (stereo not given),3.9%
19,CC(C[N+](C)(C)C)OC(N)=O (stereo not given),6.6%
20,O=C(c1ccc(Cl)cc1)C1CCCN(Cc2ccc(Oc3ncccn3)cc2)C1 (stereo not given),-3.2%
